Source: PubChem BioAssay (NCI)
About 79,000 compounds went through this panel and 15% of them were active in at least one assay; those are over-represented in the sample as a whole. Activity calls are given as the source filed them. No stated cut-off is given here; in the data, active means growth inhibition above about 70%; inactive means the rest.

Key:
[1] = NCI Yeast Anticancer Drug Screen. Data for the mec2-1 strain (AID 157); conditions: S. cerevisiae mec2-1 strain, at 50.0 µM, active compounds read high
In short: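 Strain: mec2-1 (DNA repair/cell cycle alteration). Compound exposure, then growth measured; inhibition expressed relative to vehicle.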

[2] = NCI Yeast Anticancer Drug Screen. Data for the sgs1 mgt1 strain (AID 161);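 further: 0% = growth of cultures given vehicle only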; conditions: S. cerevisiae sgs1 mgt1 strain, at 50.0 µM, active compounds read high
In short: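 Mutant yeast exposed to compound; growth scored against vehicle-only wells.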

[3] = NCI Yeast Anticancer Drug Screen. Data for the cln2 rad14 strain (AID 165);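 further: 0% = growth equal to vehicle treated cultures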; conditions: S. cerevisiae cln2 rad14 strain, at 50.0 µM, active compounds read high
In short: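 Compounds are applied to the cln2 rad14 yeast strain, and growth is then compared with that of vehicle-treated cultures to give inhibition.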

[4] = NCI Yeast Anticancer Drug Screen. Data for the bub3 strain (AID 167); conditions: S. cerevisiae bub3 mutant strain, at 50.0 µM, active compounds read high
In short: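 Inhibition values come from growth of compound-treated mutant yeast normalised to vehicle-treated controls.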

[5] = NCI Yeast Anticancer Drug Screen. Data for the mlh1 rad18 strain (AID 175); conditions: S. cerevisiae mlh1 rad18 strain growth inhibition; at 50.0 µM; active compounds read high
In short: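 Read-out is yeast growth inhibition, calculated against vehicle-only controls. The compound was applied to a strain engineered with DNA damage repair alterations.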

Compound	growth inhibition [1]	growth inhibition [2]	growth inhibition [3]	growth inhibition [4]	growth inhibition [5]
O=c1nc(-c2ccco2)sc(=O)[nH]1	-5.6% (inactive)	-8.35% (inactive)	13.2% (inactive)	-5.85% (inactive)	-3.4% (inactive)
CC(=O)N/N=C1/NN(C(C)=O)C2(S1)C(=O)Nc1ccc(C)cc12 (configuration not stated)	38.8% (inactive)	40.1% (inactive)	28.8% (inactive)	24.8% (inactive)	7.7% (inactive)
OCC(O)C(O)C(O)C(O)/C=N\Nc1ccccc1 (configuration not stated)	67% (inactive)	62.8% (inactive)	34.1% (inactive)	81% (active)	89.1% (active)
CC(=O)Nc1ccc(/C=C2\CCOC2=O)cc1[N+](=O)[O-]	8.2% (inactive)	7.15% (inactive)	57.5% (inactive)	8% (inactive)	3.6% (inactive)
CCN(CC)C(=O)C1CCNCC1	-14.4% (inactive)	-2% (inactive)	-27.2% (inactive)	9.85% (inactive)	-7.75% (inactive)
O=[N+]([O-])c1ccc2c(Cl)c3ccccc3nc2c1	24.1% (inactive)	2% (inactive)	17.6% (inactive)	34.2% (inactive)	16.6% (inactive)
Cc1cc(O)c([N+](=O)[O-])c(C)c1[N+](=O)[O-]	35.2% (inactive)	3.5% (inactive)	41.2% (inactive)	39.3% (inactive)	0.25% (inactive)
O=C(Nc1nncs1)c1cccs1	-6.45% (inactive)	-5.6% (inactive)	3.35% (inactive)	-11.2% (inactive)	-27.5% (inactive)
O=S1(=O)OCCOS(=O)(=O)C1S(=O)(=O)c1ccc2ccccc2c1	-6.15% (inactive)	9.3% (inactive)	34.8% (inactive)	1.4% (inactive)	11.8% (inactive)
COc1ccc(C2CC(c3ccccc3)=Nc3ccccc3S2)cc1OC (configuration not stated)	-26.3% (inactive)	11.7% (inactive)	4.15% (inactive)	2.4% (inactive)	3.75% (inactive)
C[C@@H]1CC[C@]2(C)C3(C)CC[C@]2(OC3=O)[C@@]12CC(c1ccoc1)OC2=O (some centres not stated)	-13.8% (inactive)	-9.35% (inactive)	-7.45% (inactive)	-5.45% (inactive)	-42.3% (inactive)
O=C(NC(=S)Nc1cccc(Cl)c1)c1ccccc1	26.5% (inactive)	33.3% (inactive)	-7.3% (inactive)		12.4% (inactive)
C#CC(C)(C)OC(=O)Nc1cccc(Cl)c1	-11.3% (inactive)	-16.1% (inactive)	-8.35% (inactive)		10.7% (inactive)
O=C(Nc1ccc(S(=O)(=O)NC2CCCCC2)cc1)OC1CCCCCC1	-1.25% (inactive)	7.75% (inactive)	4.35% (inactive)	-1.95% (inactive)	-0.85% (inactive)
CCCC(=O)C(CC)C(=O)OCC (configuration not stated)	-1.35% (inactive)	-3% (inactive)	-9.8% (inactive)	-0.25% (inactive)	11.4% (inactive)
CC(=O)NC1C(OC2C(CO)OC(OCC3OC(n4ccc(N)nc4=O)C(O)C3O)C(NC(C)=O)C2O)OC(CO)C(O)C1O (configuration not stated)	48.4% (inactive)	2.1% (inactive)	-16.2% (inactive)	-3.45% (inactive)	89.2% (active)
O=C(C[N+](=O)[O-])OCc1ccccc1	22.8% (inactive)	6.4% (inactive)	-18.1% (inactive)	-0.4% (inactive)	4.65% (inactive)
CCOC(=O)CC[C@H](NC(=O)c1[nH]cnc1/N=N/N(C)C)C(=O)OCC	-41.5% (inactive)	-56% (inactive)	3.7% (inactive)	-12.1% (inactive)	-36.9% (inactive)
NC(=O)c1c[n+]([O-])ccc1[N+](=O)[O-]	5.3% (inactive)	34.8% (inactive)	28.1% (inactive)	-14.8% (inactive)	18.2% (inactive)
COc1ccc(C2=Nn3c(nc4sc(-c5ccccc5)cc4c3=O)SC2)cc1	-9.15% (inactive)	-25.6% (inactive)	3.55% (inactive)	-8.05% (inactive)	-16% (inactive)

Compound	growth inhibition [1]	growth inhibition [2]	growth inhibition [3]	growth inhibition [4]	growth inhibition [5]
C(=N/n1nnc(-c2ccccc2)n1)/c1ccccc1	-10.1% (inactive)	-3% (inactive)	-44.1% (inactive)	-5.3% (inactive)	-6.05% (inactive)
CC1(C)N=C(N)N=C(N)N1c1cccc(CO)c1	9.5% (inactive)	1.15% (inactive)	-2.45% (inactive)	15.2% (inactive)	28.2% (inactive)
CC(=O)OCCS(=O)(=O)c1c(Cl)c(Cl)c(Cl)c(Cl)c1Cl	97.4% (active)	98.9% (active)	93.8% (active)	95.7% (active)	97.8% (active)
O=C(O)C(Cc1ccccc1)c1ccc(Cl)cc1 (configuration not stated)	27.3% (inactive)	43.1% (inactive)	20.6% (inactive)	41.8% (inactive)	25.9% (inactive)
Fc1ccccc1C(Nc1nc2ccccc2s1)Nc1nc2ccccc2s1	6.05% (inactive)	-7.3% (inactive)	-0.3% (inactive)	-3.15% (inactive)	1.35% (inactive)
Cc1nc2ccccc2nc1CC(O)(c1ccccc1)c1cccc2ccccc12 (configuration not stated)	18.9% (inactive)	37.4% (inactive)	26.9% (inactive)	13.2% (inactive)	38.4% (inactive)
CCC(=O)OCC[N+](C)(C)C	-37.6% (inactive)	-22.9% (inactive)	-4.25% (inactive)	-38.5% (inactive)	-20.9% (inactive)
COc1cc2c[n+](C)c(-c3ccc(Cl)c(Cl)c3)c(OC)c2cc1OC	8.15% (inactive)	41.5% (inactive)	31.4% (inactive)	14.9% (inactive)	41.5% (inactive)
O=[N+]([O-])c1ccc(N=Cc2ccccc2)cc1	-30.6% (inactive)	12.9% (inactive)	3.75% (inactive)	16.5% (inactive)	
O.[Cl][Pt].[NH-]CC[S-]	4% (inactive)	12.3% (inactive)	-9.6% (inactive)	1.3% (inactive)	-2% (inactive)
COC(=O)c1cc(-c2ccc(F)cc2)[nH]c(=O)c1C#N	-10.4% (inactive)	15.3% (inactive)	13.4% (inactive)	-25.8% (inactive)	16.6% (inactive)
CCCC1CCCC1C (configuration not stated)	4.25% (inactive)	8.45% (inactive)	5.4% (inactive)	17.4% (inactive)	-1.85% (inactive)
CN(C)CC1(Cc2ccccc2)CCC(Cc2ccccc2)C1=O (configuration not stated)	63.4% (inactive)	85.3% (active)	54% (inactive)	45.6% (inactive)	86.3% (active)
CN(CCC[N+](C)(C)C)C(=O)C(c1ccccc1)c1ccccc1	-0.25% (inactive)	19.2% (inactive)	-9.55% (inactive)	6.35% (inactive)	2.7% (inactive)
CC(=O)OC/C(=C/C#N)C1CCC2C3CCC4CC(OC(C)=O)CCC4(C)C3CCC12C (configuration not stated)	30.7% (inactive)	45.5% (inactive)	40% (inactive)	21.5% (inactive)	57.5% (inactive)
COc1ccc(OC)c(NC(=O)C2=C(C)NC(C)=C(C(=O)Nc3cc(OC)ccc3OC)C2c2cccc([N+](=O)[O-])c2)c1	8.65% (inactive)	1.9% (inactive)	-9.3% (inactive)	7.5% (inactive)	4.25% (inactive)
c1ccc2cc3c(cc2c1)OP1(=NP2(=NP4(=N1)Oc1cc5ccccc5cc1O4)Oc1cc4ccccc4cc1O2)O3	28.1% (inactive)	33.6% (inactive)	18.8% (inactive)	15.7% (inactive)	12.6% (inactive)
CSc1nc(NCc2ccc(Cl)cc2)c2[nH]c(C)nc2n1	-13.6% (inactive)	18.4% (inactive)	-3% (inactive)	20.1% (inactive)	6.45% (inactive)
C/C(=C\C(=N\Nc1nc(C)cc(=O)[nH]1)c1ccccc1)c1ccccc1	-11.4% (inactive)	-8.75% (inactive)	3.45% (inactive)	6.8% (inactive)	-2.2% (inactive)
c1ccc(-c2n[nH]c(-c3[nH]nc(-c4ccccc4)c3-c3ccccc3)c2-c2ccccc2)cc1	15.3% (inactive)	-12% (inactive)	5.15% (inactive)	7.35% (inactive)	8.2% (inactive)
